Source: PubChem BioAssay (The Scripps Research Institute Molecular Screening Center)
Only some compounds are listed: those with a hit (about 3.4% of all), similar ones and a draw of the others.
MITF primary: human MITF inhibition, primary screen; 650,000 compounds, 0.91% hits; inhibition, % at 2.6 µM; O75030; AID 1259374; AlphaScreen MITF homodimerization, bead proximity signal; in the data active = inhibition above about 50%
GPR151 ag: activates the human receptor GPR151; activation, % at 11.2 µM; PathHunter beta-arrestin GPR151 cells, luminescence; 650,000 compounds, 1% hits; in the data active = activation above about 4.9%
TEAD-YAP inh: TEAD-YAP interaction inhibition; inhibition, % at 9.12 µM; 640,000 compounds, 1.4% hits; HEK-TIYL cells, TEAD-Gal4/YAP UAS-luciferase luminescence; in the data active = inhibition above about 32%
FBW7 act: human FBW7 E3 ligase activation, primary screen; Q969H0; AlphaScreen FBW7–phospho-cyclin E peptide binding, activator screen; normalized activity (activation), % at 26.1 µM; 650,000 compounds, 0.13% hits; in the data active = normalized activity above about 1.9%;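 also: purified mutant Fbw7 with reduced substrate affinity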
Target sequence (Q969H0 whole entry, looked up): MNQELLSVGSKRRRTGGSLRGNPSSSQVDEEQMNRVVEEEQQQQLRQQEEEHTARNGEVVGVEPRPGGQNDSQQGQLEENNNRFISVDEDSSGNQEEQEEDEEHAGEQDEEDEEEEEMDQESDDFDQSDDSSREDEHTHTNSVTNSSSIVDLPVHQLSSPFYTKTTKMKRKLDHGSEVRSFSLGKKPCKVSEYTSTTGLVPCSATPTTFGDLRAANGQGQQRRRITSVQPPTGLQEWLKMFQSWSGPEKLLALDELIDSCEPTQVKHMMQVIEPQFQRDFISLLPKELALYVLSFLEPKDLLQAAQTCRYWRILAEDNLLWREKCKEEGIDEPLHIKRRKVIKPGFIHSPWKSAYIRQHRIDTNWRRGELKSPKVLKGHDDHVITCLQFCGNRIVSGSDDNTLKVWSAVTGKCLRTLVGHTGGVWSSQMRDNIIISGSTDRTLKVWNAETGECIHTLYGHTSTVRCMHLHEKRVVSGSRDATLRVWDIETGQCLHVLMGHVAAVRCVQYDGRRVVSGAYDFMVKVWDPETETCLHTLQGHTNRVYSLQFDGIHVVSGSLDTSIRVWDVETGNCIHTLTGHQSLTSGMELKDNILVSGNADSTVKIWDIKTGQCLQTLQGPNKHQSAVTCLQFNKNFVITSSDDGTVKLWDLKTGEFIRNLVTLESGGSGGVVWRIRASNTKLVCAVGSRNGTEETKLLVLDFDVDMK
A number is an active result; 0 = inactive; - = not tested or not shown.

SMILES	MITF primary	GPR151 ag	TEAD-YAP inh	FBW7 act
COc1ccc(OC)c(C2C=C(c3cccnc3)Nc3ncnn32)c1 (centres undefined)	0	0	0	0
CC(=O)N1CCc2cc(Br)cc(S(=O)(=O)NC3CCCC3)c21	0	0	0	0
CN(C)C(=O)NC1NC(=O)NC1NC(=O)N(C)C (centres undefined)	0	0	0	0
COc1ccc(C2CC(=O)c3c([nH]c(C(=O)OCCOC(C)C)c3C)C2)cc1OC (centres undefined)	0	0	32	0
COc1ccc(OC)c(NC(=O)CN2C(=O)CCSc3ccccc32)c1	0	0	0	0
COc1ccc(C2=Nn3c(nnc3-c3cccc(F)c3)SC2)cc1	0	0	63.8	0
CCCCNC(=O)CS(=O)Cc1nc(-c2ccc(OC)c(OC)c2)oc1C (centres undefined)	0	0	0	0
O=c1c2ccccc2ncn1-c1ccc([N+](=O)[O-])cc1[N+](=O)[O-]	0	0	49	0
COc1ccc(-c2csc3ncnc(NCCCO)c23)cc1	0	0	0	0
COC(=O)c1ccc(C=Nc2ccc3c(c2)OCCO3)cc1	0	0	62.3	0
Cc1c(C(=O)OCCOc2ccccc2)[nH]c2c1C(=O)CCC2	0	0	43	0
CC(=O)Nc1nc(-c2ccc3c(c2)CCN3S(C)(=O)=O)c(C)s1	0	0	52	0
COC(=O)c1ccc(N/C=C2/CCc3ccccc3C2=O)cc1	0	0	68	0
CO[C@H]1[C@@H]([C@@]2(C)O[C@@H]2CC=C(C)C)[C@]2(CC[C@H]1OC(=O)/C=C/C=C/C=C/C=C/C(=O)O)CO2	0	0	45.7	0
N#Cc1c(/N=C\N)sc2c1CCCC2	0	0	0	0
CC1(C)CC(=O)c2c(O)cc(=O)oc2C1	0	0	0	0
CC1=NN(c2nc3ccccc3o2)C(=O)/C1=C\N(C)C	0	0	92.4	0
CCN(CC)c1ccc(/C=N/NC(=O)c2nonc2N)cc1	0	0	45.6	0
O=C(CSc1nnc(-c2cccnc2)s1)Nc1ccnc2ccccc12	0	0	47.8	0
COc1cc(CN2CCN(Cc3cc(OC)c(OC)c(OC)c3)CC2)cc(OC)c1OC	0	0	0	0
CC(C)NC(=O)CSCc1csc2c1CCCC2	0	0	0	0
COc1ccccc1C(=O)N1CCN(S(=O)(=O)c2ccc3ccccc3c2)CC1	0	0	0	0
CCOc1ccc(-n2c(-c3ccccc3)c[n+]3c2CCC3)cc1	0	0	49	0
COc1cc(/C=C2\SC(=Nc3ccccc3OC)NC2=O)ccc1O	0	0	57	0
O=c1c(-c2ccc(O)cc2)coc2cc(OC3OC(CO)C(O)C(O)C3O)ccc12 (centres undefined)	0	0	53.9	0
SMILES	MITF primary	GPR151 ag	TEAD-YAP inh	FBW7 act
CNc1ccc(Cl)cc1C(=O)c1cc(OC)c(OC)c(OC)c1	0	0	54	0
O=C(Nc1ccc(Cl)cc1)c1cnc2ccccn12	0	0	0	0
COc1cc(-c2cc(=O)c3cc(O)ccc3o2)cc(OC)c1OC	0	0	0	0
CC1=C/C(=C\c2c(O)[nH]c(=O)[nH]c2=O)C(C)=N1	0	0	0	0
Brc1ccc(C2N(c3ccccc3)CCN2c2ccccc2)s1	0	0	0	0
COc1ccc2c(c1)CC(C(=O)Nc1ccc(-c3cn[nH]c3)cc1OCCO)CO2 (centres undefined)	0	0	39	0
CCN(CC)CC#CC(O)(CC)CC	0	0	0	0
Cc1ccc(NC(=O)Cn2c(C)cc(=O)c3ccccc32)cc1C	0	0	45	0
CCOC(=O)c1ccc2nc(C)cc(Nc3ccc(N4CCOCC4)cc3)c2c1	0	0	0	0
CCOc1ccc(C(=O)n2nc(N)c3cc4cc(OC)ccc4nc32)cc1	0	0	38	0
Cc1ccc(NC(=O)C(C)N2Cc3ccccc3C2=O)nc1 (centres undefined)	0	0	82	0
COC(=O)c1ccc2nc(C)cc(Nc3ccc(C(=O)O)cc3)c2c1	0	0	0	0
CC1(C)CC(NC(=O)COc2ccc(C(C)(C)C)cc2)CC(C)(C)N1	0	0	0	0
CCNc1nc(NCCc2ccc(O)cc2)c2ncn(C3CCCCC3)c2n1	0	0	0	0
O=C(Nc1cccs1)Nc1ccccc1NC(=O)c1ccccc1F	0	0	0	0
Cc1oc(C(=O)N2c3ccccc3CC2C)cc1S(=O)(=O)N(C)C (centres undefined)	0	0	49	0
CC(C)c1nc(CNC(=O)CCc2nnc(-c3ccccc3)o2)cs1	0	0	0	0
CCOC(=O)c1cnc2c(C)c(C)ccc2c1NCc1ccco1	0	0	0	0
CCC/C(O)=C1\C(=O)CC(C)(C)CC1=Nc1ccc(OC)cc1OC	0	0	55	0
O=C(/C=C\Nc1cccc(F)c1)c1cccs1	0	0	0	0
O=C(Nc1ccc(Nc2cc(-n3ccnc3)ncn2)cc1)c1cccc2ccccc12	0	0	34	0
CCOC(=O)c1sc(NC(=O)CSc2nnc(CNC(=O)Cc3ccccc3)n2-c2ccccc2OC)c(C(=O)OCC)c1C	0	0	0	0
CCCCNS(=O)(=O)c1ccc(OC)c(Cl)c1Cl	0	0	0	0
Fc1ccc(CN2CCC(N3CCCCC3)CC2)cc1	0	0	0	0
Clc1ccccc1-c1nc(N2CCOCC2)c2ccccc2n1	0	0	0	2.6
SMILES	MITF primary	GPR151 ag	TEAD-YAP inh	FBW7 act
O=C(NCC1CCCN(Cc2cccn2-c2cccnc2)C1)c1n[nH]c2ccccc12 (centres undefined)	0	0	0	0
CN1CCN(c2ccc(-c3nc(NCCCN4CCCC4=O)c4ncn(-c5ccsc5)c4n3)cc2)CC1	0	0	35.1	0
O=C1/C(=C/c2ccc3c(c2)OCO3)SC(=S)N1Cc1ccco1	0	0	0	0
CC(=O)c1c(C)oc2c1cc(NS(=O)(=O)c1ccc(Br)cc1)c1ccccc12	0	0	47	0
O=C1ON=C(c2ccccc2)/C1=C\c1ccccc1O	67.6	0	0	0
CC1(C)S[C@@H]2[C@H](NC(=O)[C@H](C(=O)O)c3cccs3)C(=O)N2[C@H]1C(=O)O	0	0	0	0
COc1cc(Nc2nc(Nc3ccncn3)nc3c2ncn3CCN2CCCC2=O)cc(OC)c1OC	0	0	0	0
O=C(N/N=C/c1ccc([N+](=O)[O-])s1)c1ccc(F)cc1	0	0	45	0
Cc1cc(N2CCOCC2)nc(Cl)n1	0	0	0	0
O=C1NC(=S)S/C1=C\c1ccc(SCc2ccco2)o1	58.2	0	0	0
N#CC1=C(N)C(C#N)(C#N)C(c2ccoc2)C2CN(C(=O)OCc3ccccc3)CC=C12 (centres undefined)	0	0	0	0
Cc1ccc(N2C(=O)CC(SCC(=O)Nc3ccc(Cl)cc3)C2=O)cc1C (centres undefined)	0	0	0	0
Oc1ccc(O)c(CN2CCCCCC2)c1	82.2	0	0	0
